Source: PubChem BioAssay
NR2F2 inh = blocks human COUP-TFII nuclear receptor; inhibition, % at 8.6 µM; AID 686940; HEK293T NGFI-A luciferase reporter, luminescence; 370,000 tested, 0.7% active; P24468;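 active = inhibition above a per-plate cutoff, mean inhibition of test wells between control levels plus 3 SD, cut at about 38% in these data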;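 note: cells cotransfected with COUP-TFII expression vector driving the NGFI-A reporter; 0% = median of COUP-TF2 test wells and 100% = reporter-only cells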
NR5A2 inv ag = NR5A2 inverse agonism in reporter assay. O00482. HEK293T StAR-luciferase reporter, LRH-1 transfected, 24 h. inhibition, % at 3.6 µM. 360,000 tested, 0.13% active. AID 602396;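 active = inhibition above the mean inhibition of all tested compounds plus 3 SD, cut at about 73% in these data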;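 note: 0% = DMSO wells and 100% = reporter-only cells lacking LRH-1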
NCOA3 inh = inhibitors of human steroid receptor coactivator 3 (SRC3); HEK293 GAL4-SRC3 luciferase reporter, luminescence; Q9Y6Q9; 360,000 tested, 0.17% active; inhibition, % at 3.6 µM; AID 588352;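 active = inhibition above a per-campaign cutoff, the mean of all compounds plus 3 SD, cut at about 60% in these data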;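 note: 0% = DMSO-treated cells and 100% = gossypol-treated cells at 36 µM; higher means less SRC3-driven luciferase light from the GAL4 reporter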
NCOA1 inh = inhibits human SRC1 coactivator; Q15788; HEK293 GAL4-SRC1 luciferase reporter, luminescence; inhibition, % at 3.6 µM; 360,000 tested, 0.12% active;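 active = inhibition above the campaign mean plus 3 SD, with each screening campaign given its own cutoff, cut at about 60% in these data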;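 note: 0% = DMSO treated cells and 100% = gossypol at 36 µM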
GalR3 antag = human GalR3 antagonism | HEK293 GalR3-CNG cAMP membrane potential fluorescence; galR3 body fused to GalR1 C-terminus | inhibition, % at 3 µM | 360,000 tested, 0.44% active;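 active = inhibition above the screen-wide average plus 3 SD, cut at about 13% in these data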;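 note: forskolin and galanin both at EC90 stimulate the cells; cAMP rise reported by CNG channel membrane potential dye signal; 0% = forskolin plus galanin with DMSO and 100% = forskolin alone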
Target sequence (O60755 1-299 limits assumed): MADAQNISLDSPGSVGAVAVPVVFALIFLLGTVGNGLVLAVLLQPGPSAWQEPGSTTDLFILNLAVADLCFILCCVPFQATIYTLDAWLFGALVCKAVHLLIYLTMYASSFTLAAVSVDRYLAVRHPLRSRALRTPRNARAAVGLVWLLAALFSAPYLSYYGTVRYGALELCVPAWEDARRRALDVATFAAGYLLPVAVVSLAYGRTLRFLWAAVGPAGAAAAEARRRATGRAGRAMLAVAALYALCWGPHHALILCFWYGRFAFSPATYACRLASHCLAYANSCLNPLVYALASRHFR
SRC2 inh = inhibits human steroid receptor coactivator 2; Q15596; HEK293 GAL4-SRC2 luciferase reporter, luminescence; inhibition, % at 9 µM; 370,000 tested, 0.17% active; AID 651957;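 active = inhibition above the mean inhibition of all tested compounds plus 3 SD, set per campaign, cut at about 52% in these data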;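 note: 0% = DMSO treated cells and 100% = cells given Gossypol at 36 µM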
Starred values were filed as active, the others as inactive; nt = no result shown. Most compounds without a hit are left out; they make up all but 1.1% or so of the library.

SMILES	NR2F2 inh	NR5A2 inv ag	NCOA3 inh	NCOA1 inh	GalR3 antag	SRC2 inh
COc1ccc(-c2cn[nH]c2-c2ccc(O)cc2O)cc1	19	9	48	55	3	54*
Nc1nc(N)c2c(ccc3c2ccn3Cc2cccc([N+](=O)[O-])c2)n1	-10	55	64*	65*	-8	23
N#Cc1cccc(NC(=O)OCCCN2CCC3(CCCCC3)C2=O)c1	-2	nt	nt	nt	nt	-4
CCCC(=O)Nc1cccc(NC(=O)c2ccccc2Br)c1	0	0	12	0	2	52*
CCCN(CC(=O)Nc1ccccc1C)C(=O)CCl	5	39	56	49	-3	56*
COc1cccc(OCC(C)CN2CCC(C(O)(c3ccccc3)c3ccccc3)CC2)c1 (stereo not drawn)	9	nt	nt	nt	nt	13
OCC1OC(n2cnc3c(NCc4ccccc4O)ncnc32)C(O)C1O (stereo not drawn)	-21	90*	62*	35	-8	-60
COc1ccccc1C=CC(=O)C=Cc1ccccc1OC	50*	-6	2	-55	-2	7
O=C(NC1CCCCN(Cc2cccc(C(F)(F)F)c2)C1=O)c1ccc(F)c(F)c1 (stereo not drawn)	10	nt	nt	nt	nt	-2
CC(=O)Nc1cc2nn(-c3ccccc3)nc2cc1Cl	-49	-80	-67	-99	-1	-82
CNC(=O)c1cc(S(=O)(=O)NCc2ccncc2)ccc1OC	13	15	0	0	-4	-33
CCOc1ccc(-c2nnc3n2N=C(c2ccc(OC)cc2)CS3)cc1	11	-5	4	6	1	-11
O=C1c2ccccc2C(=O)c2c(Nc3ccc(CCO)cc3)ccc(O)c21	17	-6	-6	-1	-8	7
CCN1/C(=C/c2ccc3ccccc3[n+]2CC)C=Cc2ccccc21	75*	98*	87*	68*	53*	12
O=[N+]([O-])c1cc(-c2nnc(N3CCOCC3)c3ccccc23)ccc1N1CCOCC1	5	16	13	4	-5	20
O=C(O)C1CC=CCC1C(=O)Nc1ccc2c(c1)OCCO2 (stereo not drawn)	25	55	55	40	-2	56*
C[C@@H]1CN([C@@H](C)CN(C)C)C(=O)c2cc(NC(=O)Nc3ccccc3)ccc2O[C@@H](C)CCCCO[C@H]1CN(C)S(=O)(=O)c1ccc(F)cc1	14	nt	nt	nt	nt	nt
CCOc1ncccc1C(=O)Nc1ccc(S(=O)(=O)NC2=NCCCCC2)cc1	-11	-7	2	-19	-6	-46
CC(=NNc1nc2ccccc2o1)c1cc2ccccc2cn1	14	-36	70*	65*	-2	10
Cc1ccc(CNC(=O)C(=O)NCC2OCCN2S(=O)(=O)c2ccc(C)cc2)cc1 (stereo not drawn)	19	4	14	-50	-4	-3
Cn1nccc1C(=O)N/N=C/c1c(O)ccc2ccccc12	-46	90*	73*	68*	0	-3
O=C(C(=O)N1CCN(C(=O)c2cc(C(F)(F)F)cc(C(F)(F)F)c2)CC1)c1cccc(C(F)(F)F)c1	-19	nt	nt	nt	2	-2
O=C1C(Nc2ccccc2)=C(N2CCCCC2)C(=O)c2ccccc21	6	93*	68*	29	-3	1
O=C(NN=Cc1c(O)ccc2ccccc12)c1ccncc1	-13	91*	75*	41	-6	40
COc1ccc(C(=O)NCCNc2nc3cc(C)cc(C)c3cc2C#N)c(OC)c1	10	30	nt	nt	-6	77*
SMILES	NR2F2 inh	NR5A2 inv ag	NCOA3 inh	NCOA1 inh	GalR3 antag	SRC2 inh
COC1CC(C)C(OC)c2cc(O)cc(c2O)NC(=O)C(C)=CC=CC(C)C(OC(N)=O)C(C)=CC(C)C1OC (stereo not drawn)	-23	23	55	34	-5	11
N#CC(c1cccc(Cl)c1)c1ccc2c(C(F)(F)F)cc(C(F)(F)F)nc2n1 (stereo not drawn)	-3	99*	41	22	-2	28
Cc1ccc(N2CC(C(=O)NCCS(=O)(=O)N3CCN(c4ccc(F)cc4)CC3)CC2=O)cc1 (stereo not drawn)	-13	-1	2	3	5	9
CC(C)(C)c1ccc(S(=O)(=O)N2CCCC(C(=O)NCc3ccco3)C2)cc1 (stereo not drawn)	23	nt	nt	nt	nt	7
NNC(=O)COc1ccc(-c2nccc(-c3ccc(F)cc3)n2)cc1	15	13	-3	-32	-14	53*
COC(=O)c1ccc(COc2cccc3c2CCN(Cc2ccccc2)C3=O)o1	18	14	-5	-21	-6	1
O=C(O)CC(Sc1ccc(Cl)cc1)C(=O)Nc1ccccc1 (stereo not drawn)	-1	nt	nt	nt	-9	-13
CCN(CC(=O)Nc1ccc(OC)cc1)C(=O)CSCC(=O)Nc1cc(C)on1	-1	-1	79*	0	-7	-8
Cc1[nH]c(=O)[nH]c(=O)c1/C=N/NC(=O)[C@H](CC(C)C)NC(=O)OC(C)(C)C	20	1	-13	-129	0	10
COC(=O)CCCn1cc(CN2CC(N(C)C)CS2(=O)=O)nn1 (stereo not drawn)	-10	-37	nt	nt	-5	5
O=C(c1nnsc1S(=O)(=O)c1ccc(Cl)cc1)N1CCOCC1	9	-42	8	-4	22*	-44
CN(C)CCOc1ccc2c(c1)C(=O)C(=Cc1ncc([N+](=O)[O-])n1C)C2	-17	82*	55	30	-3	17
CC(C)(C)c1nnc(N/N=C/c2ccccc2O)n(N)c1=O	14	-16	79*	70*	-6	33
Cc1ccc(-c2nc3ncccn3c2NC(=O)c2ccccc2)cc1	4	nt	nt	nt	nt	-1
COc1ccc(C(=O)Nc2ccccc2C(=O)NC(Cc2ccc(O)cc2)C(=O)NNC(=O)c2ccc(C)cc2)cc1 (stereo not drawn)	2	-4	-6	-17	4	-10
NC(=S)NN=Cc1nccc2ccccc12	-41	78*	79*	79*	-1	4
O=C(Nc1cccc(S(=O)(=O)N2CCCC2)c1)c1ccco1	-21	9	-11	10	-1	-2
CCOc1ccc(Nc2ncnc3ccc([N+](=O)[O-])cc23)cc1	29	37	55	69*	-3	45
Cc1ccc(C(=O)N/N=C/c2c(O)ccc3ccccc23)cn1	-10	87*	74*	68*	-10	48
COc1cccc(/C=N/NC(=O)c2c(C)nc3ccc(Cl)cn23)c1O	-20	90*	78*	47	-5	15
COc1ccccc1C(=O)Nc1nc(-c2ccc(S(=O)(=O)N3CCOCC3)cc2)cs1	72*	82*	89*	85*	94*	74*
C=C1C(=O)[C@@]23[C@H](O)C[C@@H]4C(C)(C)CC[C@H](O)[C@]4(C)[C@@H]2C[C@H](O)[C@@H]1[C@H]3O	-17	27	-4	12	1	50
CCOC(=O)N=Nc1c2ccccc2c2nc3no[nH]c3nc12	-8	6	89*	35	-8	-19
